Results published in PubChem BioAssay (NCATS).
Inconclusive results are not listed. A number with no mark means an inactive call. Active and inactive are the calls of the source. Calls follow the shape of the dose curve; as a rule, active = well fitted inhibition curve with a large enough effect; inconclusive = small, poorly fitted or top-dose-only effect; inactive = flat fitted curve, though single readings scatter.
% is scaled to controls: 0 for no effect and ±100 for the full control effect.

Each compound was assayed against Calcium and integrin-binding protein 1 (Homo sapiens) (UniProt Q99828) (assay: Primary qHTS for Identification of Calcium Integrin Binding Protein 1 (CIB1) Competitor (AID 1508620;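 also: GST tagged CIB1 binding a fluorescein labelled alphaIIb integrin peptide tracer; top concentration of the series differs between compounds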)). Details: CIB1-GST / FITC-alphaIIb peptide fluorescence polarization; series mostly up to 114 µM; activity change, negative = inhibition: at the top concentration.
Sequence of Calcium and integrin-binding protein 1 (Homo sapiens) (Q99828 whole entry, looked up): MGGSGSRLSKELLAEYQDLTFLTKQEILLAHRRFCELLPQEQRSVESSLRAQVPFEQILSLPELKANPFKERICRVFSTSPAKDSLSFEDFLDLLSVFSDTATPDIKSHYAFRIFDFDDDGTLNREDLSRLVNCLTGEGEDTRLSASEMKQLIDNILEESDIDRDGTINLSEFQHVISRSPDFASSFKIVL
Summary of the method: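 CIB1-GST (1 uM final) and compound incubated 15 min at room temperature before adding FITC-alphaIIb peptide tracer (100 nM final). Competition for binding read by fluorescence polarization (ex 480, em 540) after another 15 min at room temperature.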
In the case of Nc1nnc(-c2cccc3ccccc23)o1, the “activity change, negative = inhibition” value is reported as 2.82%.
For O=C(Nc1cncnc1)c1cccs1, the “activity change, negative = inhibition” value was 4.6%.
In the case of COc1ccc(-c2nnc3n2N=C(c2c(OC)cccc2OC)CS3)c(OC)c1, the “activity change, negative = inhibition” value is reported as 3.02%.
With O=C(NC1CCCc2c1cnn2-c1ccc(F)cc1F)c1ccc(C(=O)c2ccccc2)cc1 (stereo not given) the “activity change, negative = inhibition” value was 3.03%.
O=C(NCCCc1ccccc1)C1CCN(c2nc(-c3ccc(Br)cc3)cs2)CC1 was tested, and the “activity change, negative = inhibition” value was 4.01%.
O=C(Nc1ccc(N2CCOCC2)c(C(F)(F)F)c1)Nc1nnc(-c2ccncc2)s1 was tested, and the “activity change, negative = inhibition” value was -0.369%.
With O=C1CCCC2=C1C(c1[nH]ncc1Cl)NC(=NCc1cccnc1)N2 (stereo not given) the “activity change, negative = inhibition” value was 1.94%.
C#CCOc1cc(C2=Nn3c(nnc3-c3ccc(OCC(C)=O)cc3)SC2)ccc1OC was tested, and the “activity change, negative = inhibition” value was -2.47%.
CN(CCc1cccs1)c1ncnc2ccc(-c3ccc4c(c3)OCO4)cc12 was tested, and the “activity change, negative = inhibition” value was 3.79%.
In the case of O=C(Nc1ccc(F)c(C(F)(F)F)c1)Nc1nnc(-c2cccnc2)s1, the “activity change, negative = inhibition” value is reported as 0.305%.
For O=C1Nc2ccccc2/C1=C\c1ccc(O)c(F)c1, the “activity change, negative = inhibition” value was -6.92%.
In the case of Oc1cccc2cc(NCc3ccccc3F)cnc12, the “activity change, negative = inhibition” value is reported as -10.2%.
In the case of CC(=O)Nc1sc2cnccc2c1-c1nc2ccccc2s1, the “activity change, negative = inhibition” value is reported as 5.19%.
In the case of FC(F)(F)c1ccccc1-c1nc(NCc2ccc(-c3ccc4ccccc4c3)cc2)c2ccccc2n1, the “activity change, negative = inhibition” value is reported as -2.66%.
For O=C1CCc2cc(S(=O)(=O)Nc3ccc4c(c3)CCC4)ccc2N1, the “activity change, negative = inhibition” value was 6.39%.
For O=C1c2ccccc2C(=O)N1c1cccnc1, the “activity change, negative = inhibition” value was 2.21%.
With O=C(CNC(=O)c1ccccc1)OC(C(=O)Nc1cc([N+](=O)[O-])ccc1F)c1ccccc1 (stereo not given) the “activity change, negative = inhibition” value was -9.3%.
For Cc1ccc(OCCn2c(CCNC(=O)c3ccccn3)nc3ccccc32)cc1, the “activity change, negative = inhibition” value was -7.54%.
With COc1ccccc1CNc1ccc(S(=O)(=O)Nc2nccs2)cc1 the “activity change, negative = inhibition” value was 10.1%.
For NC(=O)c1ccc(-c2noc(-c3cccc(Cl)c3)n2)cc1, the “activity change, negative = inhibition” value was 1.3%.
In the case of O=C(O)c1ccc2c(c1)C(=O)N([C@H](Cc1ccc(C(F)(F)F)cc1)C(=O)O)C2=O, the “activity change, negative = inhibition” value is reported as -1.54%.
With Cc1cc(N[S+](=O)([O-])c2cc3c(cc2Cl)CCC(=O)N3)ccc1Cl the “activity change, negative = inhibition” value was -11.9%.
With Cc1cc(-c2nnc3n2CCCCC3)c(C)n1-c1ccccn1 the “activity change, negative = inhibition” value was -4.95%.
With Nc1ccccc1OCCn1c(CCNC(=O)C2CCCCC2)nc2ccccc21 the “activity change, negative = inhibition” value was -2.75%.
In the case of O=C1CCCC2=C1C(c1[nH]ncc1Cl)NC(=NCc1ccoc1)N2 (stereo not given), the “activity change, negative = inhibition” value is reported as -1.95%.
Oc1cccc2cc(-c3ccccc3)cnc12 was tested, and the “activity change, negative = inhibition” value was -6.33%.
For O=C(Nc1ccccc1)OCc1c(-c2ccccc2)no[n+]1[O-], the “activity change, negative = inhibition” value was 0.45%.
In the case of N#Cc1ccc(NC(=O)Nc2nnc(-c3ccncc3)s2)c(Cl)c1, the “activity change, negative = inhibition” value is reported as 7.97%.
In the case of OCc1ccnc(NC(=S)N2CCN(c3cccc(C(F)(F)F)c3)CC2)c1, the “activity change, negative = inhibition” value is reported as -0.577%.
For O=C(NCCc1nc2ccccc2n1CCOc1cccc(Br)c1)C1CCCCC1, the “activity change, negative = inhibition” value was 4.92%.
For CC(=O)N1CCN(c2ccc(NCc3ccco3)cc2)CC1, the “activity change, negative = inhibition” value was -12%.
With COc1cc(F)c(S(=O)(=O)N2CCCN(S(=O)(=O)c3cccc(NC(C)=O)c3)CC2)c(F)c1 the “activity change, negative = inhibition” value was -3.02%.
Cc1ccnc(NC(=S)N2CCN(c3cc(C(F)(F)F)cc(C(F)(F)F)c3)CC2)c1 was tested, and the “activity change, negative = inhibition” value was -19.7%.
In the case of O=C1c2ccccc2C(=O)N1c1cncc2ccccc12, the “activity change, negative = inhibition” value is reported as 5.67%.
Cc1ccc(C)c(OCCn2c(CCNC(=O)C3CCCCC3)nc3ccccc32)c1 was tested, and the Potency was “inactive”.
O=C(Nc1ccc(F)c(C(F)(F)F)c1)Nc1ccc(-c2ccncc2)s1 was tested, and the “activity change, negative = inhibition” value was -7.96%.
With Cc1ccc(NS(=O)(=O)c2ccc(F)cc2)cc1C the “activity change, negative = inhibition” value was 1.76%.
COc1ccc(OC)c(C2=Nn3c(nnc3-c3ccccc3OC)SC2)c1 was tested, and the “activity change, negative = inhibition” value was 6.28%.
Cn1nnnc1Sc1ncnc2scc(-c3ccccc3C#N)c12 was tested, and the “activity change, negative = inhibition” value was 0.531%.
With O=[S+]([O-])(Nc1ccc(-c2nc3ccccc3[nH]2)cc1)c1ccc2c(c1)CCO2 the “activity change, negative = inhibition” value was 0.754%.
